# Data reported in PubChem BioAssay.
# Calls of active or inactive are those of the source.
# Assays:
# [1] = system: Human papillomavirus type 1a protein E7 (residues 44-93); test: small molecules binding HPV E7 44-93 – biochemical, small-molecule microarray, residues 44-93, 635 nm fluorescence, primary screen (AID 1108); conditions: fluorescence 635 nm, higher = more signal;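 also: E7 fragment applied at 1 µg/mL in TBST for 1 h at 4 C; score combines spot fluorescence with its signal to noise ratio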
# [2] = hepatitis C replication reporter changes, two-sided – Huh7 cells, luciferase reporter, HCV replication inhibitor project, primary screen (AID 1109); conditions: Huh7 HCV replicon luciferase reporter, 48 h; higher = more signal;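 also: huh7 hepatoma cells harbouring a luciferase neomycin HCV replicon reporter; luciferase luminescence as measure of HCV replicon replication; test concentration not given here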
# [3] = target: Left-right determination factor 2 (Homo sapiens) (UniProt O00292); test: small molecules binding LEFTY2 protein – biochemical, small-molecule microarray, 635 nm fluorescence scan, primary screen (AID 1110); conditions: higher = more signal
# Sequence of Left-right determination factor 2 (Homo sapiens) (O00292 whole entry, looked up): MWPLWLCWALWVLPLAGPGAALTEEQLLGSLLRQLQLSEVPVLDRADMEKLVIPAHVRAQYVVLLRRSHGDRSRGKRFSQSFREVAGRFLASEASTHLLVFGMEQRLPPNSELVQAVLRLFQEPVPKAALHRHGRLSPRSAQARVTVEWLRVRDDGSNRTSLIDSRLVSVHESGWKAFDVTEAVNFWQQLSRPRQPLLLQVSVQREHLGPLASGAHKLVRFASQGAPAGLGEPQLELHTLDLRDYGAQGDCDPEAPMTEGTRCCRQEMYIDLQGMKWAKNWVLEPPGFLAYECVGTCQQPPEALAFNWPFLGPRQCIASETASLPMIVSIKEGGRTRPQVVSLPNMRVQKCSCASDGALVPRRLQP
# [4] = target: Calmodulin-1 (Homo sapiens) (UniProt P0DP23); test: small molecules binding calmodulin-1 with EGTA – biochemical, small-molecule microarray, Cy5-labelled CALM1, profiling panel (AID 1111); conditions: Cy5-CALM1 binding fluorescence, higher = more signal;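 also: labelled calmodulin applied in Tris saline Tween buffer holding calcium plus EGTA and DTT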
# [5] = target: Calmodulin-1 (Homo sapiens) (UniProt P0DP23); test: small molecules binding Ca-loaded calmodulin-1 – biochemical, small-molecule microarray, Cy5-labelled CALM1, plus calcium, artefact control for SMM control-protein annotation, profiling panel (AID 1112); conditions: Cy5-CALM1 binding fluorescence, higher = more signal;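 also: score merges spot fluorescence with signal to noise from triplicate slides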
# [6] = probe aWnt5a binding to arrayed compounds – biochemical, biotinylated probe, 635/667 nm fluorescence, primary screen (AID 1113); conditions: small-molecule microarray, higher = more signal;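 also: score merges 667 nm fluorescence intensity with signal-to-noise per printed feature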
# [7] = probe aShh binding to arrayed compounds – biochemical, biotinylated probe, 635/667 nm fluorescence, primary screen (AID 1114); conditions: small-molecule microarray, higher = more signal;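 also: probe is biotin-labelled aShh protein from a stem cell growth factor screen; measures binding of labelled protein to compounds printed on the slide; score merges feature fluorescence at 667 nm with signal-to-noise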
# [8] = probe aNog binding to arrayed compounds – biochemical, biotinylated probe, 635/667 nm fluorescence, primary screen (AID 1115); conditions: small-molecule microarray, higher = more signal;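 also: probe is biotinylated aNog protein used at 0.15 µg/mL for 1 h at 4 C; z-score combines 667 nm fluorescence of each spot with its signal to noise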
# [9] = target: Torsin-1A-interacting protein 1 (Homo sapiens) (UniProt Q5JTV8); test: compound microarray binding of lysate hLAP1 – cell lysate, small-molecule microarray, COS7 lysate, 635/667 nm fluorescence, primary screen (AID 1116); conditions: 635 nm fluorescence, higher = more signal
# Sequence of Torsin-1A-interacting protein 1 (Homo sapiens) (Q5JTV8 whole entry, looked up): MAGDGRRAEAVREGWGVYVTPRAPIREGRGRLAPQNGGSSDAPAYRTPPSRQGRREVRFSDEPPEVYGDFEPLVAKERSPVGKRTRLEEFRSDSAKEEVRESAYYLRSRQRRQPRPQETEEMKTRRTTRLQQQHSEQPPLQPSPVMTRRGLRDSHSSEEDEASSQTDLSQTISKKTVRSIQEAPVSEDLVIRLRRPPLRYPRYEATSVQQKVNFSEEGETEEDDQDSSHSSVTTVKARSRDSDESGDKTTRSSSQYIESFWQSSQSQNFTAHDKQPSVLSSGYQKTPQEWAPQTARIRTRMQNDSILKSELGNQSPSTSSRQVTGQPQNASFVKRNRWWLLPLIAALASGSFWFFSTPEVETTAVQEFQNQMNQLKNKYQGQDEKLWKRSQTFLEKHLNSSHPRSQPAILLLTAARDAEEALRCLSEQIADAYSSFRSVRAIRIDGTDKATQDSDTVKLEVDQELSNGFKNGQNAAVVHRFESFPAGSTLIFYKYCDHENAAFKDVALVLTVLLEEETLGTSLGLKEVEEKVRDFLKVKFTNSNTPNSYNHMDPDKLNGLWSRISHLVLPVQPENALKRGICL
# [10] = target: Alpha-bungarotoxin (Bungarus multicinctus) (UniProt P60615); test: compounds binding labelled alpha-BTX control protein – biochemical, small-molecule microarray, Alexa647 label, 635/667 nm fluorescence, artefact control for SMM control protein annotation, profiling panel (AID 1117); conditions: alpha-BTX-A647 binding fluorescence, higher = more signal
# Sequence of Alpha-bungarotoxin (Bungarus multicinctus) (P60615 whole entry, looked up): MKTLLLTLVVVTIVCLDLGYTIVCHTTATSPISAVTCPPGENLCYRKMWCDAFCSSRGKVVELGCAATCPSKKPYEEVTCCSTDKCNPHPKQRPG
# Albumin (Bos taurus) = Albumin (Bos taurus) (UniProt P02769); test: compounds binding labelled BSA control protein – biochemical, small-molecule microarray, Alexa647 label, 635/667 nm fluorescence, artefact control for SMM control protein annotation, profiling panel (AID 1118); conditions: BSA-A647 binding, fluorescence 635 nm, higher = more signal;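 also: score merges 667 nm emission intensity and signal-to-noise per printed compound spot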
# Sequence of Albumin (Bos taurus) (P02769 whole entry, looked up): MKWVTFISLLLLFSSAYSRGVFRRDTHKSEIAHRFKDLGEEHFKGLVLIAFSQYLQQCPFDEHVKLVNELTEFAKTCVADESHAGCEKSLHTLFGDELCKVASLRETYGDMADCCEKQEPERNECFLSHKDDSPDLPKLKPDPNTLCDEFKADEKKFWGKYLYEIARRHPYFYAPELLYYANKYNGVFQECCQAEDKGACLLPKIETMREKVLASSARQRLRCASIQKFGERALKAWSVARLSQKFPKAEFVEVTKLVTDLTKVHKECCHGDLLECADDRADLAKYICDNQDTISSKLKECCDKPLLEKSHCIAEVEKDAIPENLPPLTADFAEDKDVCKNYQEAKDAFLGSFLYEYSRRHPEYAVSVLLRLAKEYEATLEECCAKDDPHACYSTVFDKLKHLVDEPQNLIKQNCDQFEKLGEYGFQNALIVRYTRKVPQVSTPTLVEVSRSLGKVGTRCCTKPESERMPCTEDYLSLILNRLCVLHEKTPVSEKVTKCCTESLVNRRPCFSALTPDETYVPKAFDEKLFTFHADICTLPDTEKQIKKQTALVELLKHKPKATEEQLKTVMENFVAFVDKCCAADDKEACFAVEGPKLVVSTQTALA
# [11] = probe aXIP binding to arrayed compounds – biochemical, NeuroSMM set, 635/667 nm fluorescence, primary screen (AID 1119); conditions: small-molecule microarray, higher = more signal, called active from +8 up or from −8 down;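 also: probe is the protein aXip251-270 applied at 1 µg/mL to compound-printed slides; binding of probe to printed compounds measured as 667 nm fluorescence plus signal to noise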
# [12] = probe aNOTCH3 binding on compound microarray – biochemical, small-molecule microarray, 635/667 nm fluorescence, primary screen (AID 1120); conditions: higher = more signal;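 also: probe is a biotin-tagged antibody raised against NOTCH3 rather than NOTCH3 protein; score merges spot fluorescence near 667 nm with spot signal to noise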
# [13] = probe aNOTCH2 binding on compound microarray – biochemical, small-molecule microarray, 635/667 nm fluorescence, primary screen (AID 1121); conditions: higher = more signal;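 also: score merges feature fluorescence read at 667 nm with its signal to noise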
# [14] = target: Carbonic anhydrase 2 (Homo sapiens) (UniProt P00918); test: compounds binding carbonic anhydrase 2 – biochemical, small-molecule microarray, Alexa647-labelled CAII, profiling panel (AID 1122); conditions: CAII-A647 binding fluorescence, higher = more signal
# [15] = COS7 lysate on small-molecule microarray, probe aHis, 635 nm (AID 1123); conditions: COS7 cell lysate, fluorescence, higher = more signal;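 also: z-score combines 667nm fluorescence intensity with signal-to-noise per printed compound spot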
# [16] = probe aLAP1 signal on lysate-treated microarray – cell lysate, small-molecule microarray, COS7 lysate, primary screen (AID 1124); conditions: probe aLAP1, fluorescence, higher = more signal;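 also: lysate comes from COS7 cells expressing LAP1 and is applied at 0.3 µg/mL; score merges spot fluorescence near 667 nm with signal-to-noise over triplicate slides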
# Sam68 (KHDRBS1) = test: compounds binding KHDRBS1 protein – biochemical, small-molecule microarray, 635 nm fluorescence, primary screen (AID 1125); conditions: higher = more signal;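 also: score merges 667 nm channel intensity with signal to noise over triplicate slides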
# [17] = system: Chordin-like protein 2 (CHRDL2); test: compounds binding chordin-like 2 – biochemical, small-molecule microarray, 635 nm fluorescence, primary screen (AID 1126); conditions: fluorescence 635 nm, higher = more signal;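 also: printed compound slides probed with Chrdl2 protein at 4 µg/mL for 1 h at 4 C; score merges 667 nm emission intensity with signal to noise over three replicate slides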
# [18] = target: Concanavalin-A (Canavalia ensiformis) (UniProt P02866); test: compounds binding concanavalin A lectin – biochemical, small-molecule microarray, Alexa647 label, 635 nm, artefact control for SMM control protein annotation, primary screen (AID 1127); conditions: ConA-A647 binding fluorescence, higher = more signal;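 also: z combines 667 nm emission intensity with signal-to-noise across three replicate slides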
# Sequence of Concanavalin-A (Canavalia ensiformis) (P02866 whole entry, looked up): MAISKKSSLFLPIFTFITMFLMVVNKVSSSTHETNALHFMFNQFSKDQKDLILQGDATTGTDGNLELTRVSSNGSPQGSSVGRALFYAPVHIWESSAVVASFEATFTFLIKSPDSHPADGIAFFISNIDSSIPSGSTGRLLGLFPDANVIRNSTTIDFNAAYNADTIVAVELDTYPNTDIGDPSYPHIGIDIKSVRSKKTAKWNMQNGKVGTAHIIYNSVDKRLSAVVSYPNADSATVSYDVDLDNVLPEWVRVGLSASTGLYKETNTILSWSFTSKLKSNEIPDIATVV
Structure (SMILES),composite z-score [1],z-score [2],composite z-score [3],composite z-score [4],composite z-score [5],composite z-score [6],composite z-score [7],composite z-score [8],composite z-score [9],composite z-score [10],composite z-score (Albumin (Bos taurus)),composite Z-score [11],composite z-score [12],composite z-score [13],composite z-score [14],composite z-score [15],composite z-score [16],composite z-score (Sam68 (KHDRBS1)),composite z-score [17],composite z-score [18]
COc1cccc(C)c1NC(=O)O[C@H]1[C@H](OC(=O)Nc2ccccc2)[C@H](OC(=O)Nc2ccccc2)[C@@H](OC)O[C@@H]1CO,1.3,-2.96,-0.183,1.81,0.645,0.0775,0.775,-0.236,0.0722,1.3,0.958,-0.922 (inactive),-0.0647,0.0564,0.54,2.48,0.25,1.34,-1.05,1.17
COC(=O)[C@@]1(Cc2ccc(F)cc2)[C@@H]2[C@@H](CC(=O)[C@H]2CC(=O)C(=O)N2CCCC2)CN1C(=O)c1ccccc1,1.43,-2.01,-0.412,2.17,1.01,0.135,0.338,2.34,0.739,1.03,1.08,0.304 (inactive),0.506,0.239,0.603,3.17,0.552,1.3,-0.232,1.16
CN(C)C(=O)[C@@]1(Cc2ccccc2N=[N+]=[N-])N=C(c2ccc(OCCCO)cc2)O[C@H]1c1ccccc1N=[N+]=[N-],1.41,-2.28,-0.121,1.43,0.859,-0.0403,0.108,0.566,1.29,1.6,0.89,0.167 (inactive),0.277,0.083,0.565,1.65,0.372,1.33,0.325,0.819
O=C(N1CCOCC1)[C@@]1(CCS(=O)(=O)c2ccccc2)COC(c2ccc(OCCCO)cc2)=N1,0.901,-1.18,-1.21,1.25,0.0541,-0.124,0.314,-0.824,0.622,-0.422,0.39,0.667 (inactive),-0.0073,-0.191,0.704,2.45,-0.0296,0.605,-0.034,-0.257
O=C(NCc1ccccc1)[C@]1(Cc2ccccc2)N=C(c2ccc(OCCCO)cc2)O[C@@H]1c1ccccc1,1.4,-2.58,-0.126,2.01,1.1,-0.13,-0.305,0.044,0.652,0.351,0.895,0.638 (inactive),0.062,-0.0519,0.604,1.32,0.225,0.938,-0.243,0.418
CC1CC/C=C\[C@H]2OC34C=CCN(Cc5ccccc5)C(=O)[C@H]3N(CCO)C(=O)[C@@H]4C2C(=O)O1 (stereo not given in full),0.442,-0.0892,-0.51,-0.556,0.0116,0.0597,-0.0035,0.0169,1.62,-0.4,-0.897,0.461 (inactive),-0.0984,-0.154,0.873,0.368,1.29,0.386,-0.793,-0.315
C=CC[C@]1(C(=O)N(C)C)N=C(c2ccc(OCCCO)cc2)O[C@H]1c1ccccc1,1.46,-2,-0.309,1.57,0.19,0.224,0.33,1.15,0.765,1.25,0.641,-0.001 (inactive),0.297,-0.124,0.687,2.93,0.795,1.26,-0.336,0.999
CCCc1cc2c(n1Cc1ccc(OC)cc1)C(C)C1CN(C(=O)c3ccccc3)C(C)(C(=O)OC)C21 (stereo not given),0.247,-2.16,-0.307,2.6,1.42,0.157,0.686,1.26,2.19,2.52,1.08,-0.41 (inactive),0.223,0.16,0.571,3.13,0.746,1.25,-1.63,1.18
COC(=O)[C@]1(Cc2ccccc2N=[N+]=[N-])N=C(c2ccc(OCCCO)cc2)O[C@@H]1c1ccccc1,-0.296,-3.3,-0.96,0.279,0.41,0.0831,-0.111,0.534,0.738,0.41,-0.274,0.747 (inactive),0.0773,-0.0487,0.412,1.82,0.225,0.622,-1.1,0.458
COc1ccc([Si](C)(C)[C@@H]2[C@@H](CCO)O[C@]3(C(=O)N(Cc4cccc(N5C(=O)COc6ccccc65)c4)c4ccccc43)[C@H]2C)cc1,0.467,-4.83,-0.382,1.06,0.728,-0.063,0.0048,-0.167,-0.028,0.748,0.663,0.215 (inactive),-0.126,-0.0576,0.163,1.35,0.0386,0.19,-0.117,1.03
C#CCNS(=O)(=O)N(C)C,0.638,0.119,0.713,-0.157,-0.687,-0.096,0.0463,-0.168,0.0976,0.601,0.225,0.0498 (inactive),-0.124,-0.14,-0.107,0.214,-0.113,0.815,0.497,0.0968
